Screens from PubChem.
Compounds with a hit are over-represented: about 4.7% of the library has one in this group of screens.
ADAM10 inh: human ADAM10 inhibitors, primary screen, biochemical, QFRET, HTS; Disintegrin and metalloproteinase domain-containing protein 10 (Homo sapiens), O14672; recombinant ADAM10, EDANS/DABCYL FRET peptide cleavage, 3 h; inhibition, % at 7 µM; actives 0.62% (n = 370,000); AID 720582, 2013;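 active = inhibition above a per-campaign cutoff equal to the mean of compounds falling between control-based bounds plus 3 SD, cut at about 20% in these data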;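 note: 0% = DMSO wells while the 100% control is not disclosed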
MPTP block: mitochondrial permeability transition pore inhibitors, primary screen, biochemical, isolated mouse mitochondria, absorbance | Ca2+ swelling absorbance, 30 min | inhibition, % at 10 µM | actives 1.4% (n = 360,000) | AID 602449, 2012;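 active = inhibition of 50% or more, scaled per plate between neutral and stimulator controls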;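 note: 0% = DMSO wells given calcium and 100% = 1 mM EGTA wells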
ADAM17 inh: ADAM17 inhibitors, primary screen, biochemical, QFRET | Disintegrin and metalloproteinase domain-containing protein 17 (Homo sapiens), P78536 | recombinant ADAM17, EDANS/DABCYL FRET peptide cleavage | inhibition, % at 6.95 µM | actives 0.83% (n = 370,000) | AID 720648, 2013;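 active = inhibition above the mean of compounds lying between control limits plus 3 SD, set per campaign, cut at about 8.5% in these data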;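 note: 0% = DMSO-only wells as the low control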
Target sequence (P78536 215-824 limits assumed): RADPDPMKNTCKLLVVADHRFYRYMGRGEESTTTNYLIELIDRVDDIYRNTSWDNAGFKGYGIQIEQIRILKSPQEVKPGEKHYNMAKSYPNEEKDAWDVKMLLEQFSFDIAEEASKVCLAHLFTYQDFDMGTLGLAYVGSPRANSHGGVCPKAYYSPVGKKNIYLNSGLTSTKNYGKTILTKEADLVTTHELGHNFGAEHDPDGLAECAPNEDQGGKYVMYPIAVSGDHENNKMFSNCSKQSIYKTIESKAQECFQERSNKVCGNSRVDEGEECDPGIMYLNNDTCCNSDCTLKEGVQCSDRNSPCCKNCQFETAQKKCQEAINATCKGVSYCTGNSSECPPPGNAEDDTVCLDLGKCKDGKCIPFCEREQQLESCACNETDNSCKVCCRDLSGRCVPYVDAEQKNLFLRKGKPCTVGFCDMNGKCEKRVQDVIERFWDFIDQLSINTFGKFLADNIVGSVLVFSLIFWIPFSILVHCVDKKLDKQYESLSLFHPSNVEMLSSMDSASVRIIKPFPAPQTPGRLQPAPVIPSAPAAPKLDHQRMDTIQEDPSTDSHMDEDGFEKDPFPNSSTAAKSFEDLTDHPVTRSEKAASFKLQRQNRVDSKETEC
rCAG binder: binders of r(CAG) RNA repeats, primary screen, biochemical, fluorescence | r(CAG) RNA repeat, TO-PRO-1 dye displacement fluorescence | inhibition, % at 3 µM | actives 1.3% (n = 370,000);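 active = inhibition above the plate cutoff, the mean of all test compounds on that plate plus 3 SD, cut at about 35% in these data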;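 note: 0% = DMSO alone and 100% = 100 µM mitoxantrone as full dye displacement; higher means more dye released from RNA so lower well fluorescence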
Pemphigus Ab inh: inhibitors of pemphigus antibody binding to DSG3, primary screen, biochemical, bead-based, flow cytometry, scFv-GFP. DSG3-coupled beads, scFv-anti-DSG3-GFP binding; active compounds read low. binding (percent of control), % at 10 µM. Desmoglein-3 (Homo sapiens), P32926. actives 0.48% (n = 310,000);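 active = binding more than 3 SD below its plate's average and above zero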;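 note: hits lower antibody fragment binding to DSG3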
proKLK7 act: proKLK7 zymogen activators, primary screen, biochemical, fluorescence intensity; AID 652039, 2013; Kallikrein-7 (Homo sapiens), P49862; activation, % at 7 µM; purified proKLK7, EDANS-DABCYL substrate fluorescence; 100% is mature enzyme control, 0% vehicle; actives 0.9% (n = 370,000);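 active = activation above the mean of all tested compounds plus 3 SD, computed per campaign excluding outliers beyond control limits, cut at about 13% in these data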
KLK7 act conf: proKLK7 zymogen activators, confirmation, biochemical, fluorescence intensity, triplicate; purified proKLK7, EDANS-DABCYL substrate fluorescence; scaled: vehicle 0, mature enzyme 100; actives 68% (n = 3,200); AID 686949, 2013; activation, % at 7 µM; shares compounds with proKLK7 act;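 active = activation, as change over the incubation, above the mean of all tested compounds plus 3 SD, cut at about 13% in these data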
EDANS-DABCYL int: EDANS-DABCYL substrate optical interference, artefact control for kallikrein-7 zymogen activator project, biochemical, fluorescence intensity, high throughput; shares compounds with proKLK7 act; no enzyme, 4 h; solvent 0%, active enzyme control 100%; activation, % at 7 µM; actives 80% (n = 3,200);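 active = activation above the all-compound mean plus 3 SD, ignoring values outside control-based bounds, cut at about 4.8% in these data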;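 note: value is the 4 h activation minus the activation read at time zero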
* marks the source's active call; other numbers are inactive results.

For Cc1ccc(S(=O)(=O)N2CC3=C(c4ccccc4)CC4(C)C(=O)C(C)(C)CC4=C3C2)cc1 (centres undefined) the results were ADAM10 inh -5.8, ADAM17 inh -1.5, rCAG binder 13.5 and proKLK7 act -0.5.
COc1ccccc1N1C(=O)C2C(C(=O)c3ccccc3)=NN(c3ccc(Br)cc3)C2C1=O (centres undefined) was read as ADAM10 inh 0.9, MPTP block 4.3, ADAM17 inh -3.0, rCAG binder 9.1, Pemphigus Ab inh 114.0, proKLK7 act 17.9*, KLK7 act conf -225.9 and EDANS-DABCYL int -163.8.
`COc1ccc(OC)c(CN(CC(C)C)S(=O)(=O)c2ccccc2Br)c1` gave ADAM10 inh 10.7, ADAM17 inh 2.5, rCAG binder 5.0 and proKLK7 act 0.8.
`CCOC(=O)c1ccc(CC2S/C(=C(\C#N)C(C)=O)NC2=O)cc1` (centres undefined) gave ADAM10 inh 8.8, MPTP block 0.8, ADAM17 inh 6.3, rCAG binder 15.9, Pemphigus Ab inh 101.1 and proKLK7 act -1.4.
For CCN(CC)c1nc2ccccc2nc1C(C#N)C(=O)NCCCOC (centres undefined) the results were ADAM10 inh inactive, MPTP block -0.2, ADAM17 inh -194.3, rCAG binder -4.4, Pemphigus Ab inh 94.7, proKLK7 act 14.0*, KLK7 act conf 33.2* and EDANS-DABCYL int 37.1*.
CCn1c(=O)c2cc(C(=O)NCCN(C)C)sc2c2ccccc21 was read as ADAM10 inh inactive, MPTP block -0.4, ADAM17 inh -349.4, rCAG binder 8.1, Pemphigus Ab inh 92.9, proKLK7 act 35.0*, KLK7 act conf 0.5 and EDANS-DABCYL int 6.0*.
Screening O=C(NCCc1c[nH]c2ccccc12)OCc1cn(-c2cccc(Cl)c2)nn1 returned ADAM10 inh 6.1, ADAM17 inh -2.2, rCAG binder 4.1 and proKLK7 act -1.1.
`COC(=O)c1cc(-c2ccccc2)c(=O)n2c1CCC2` gave ADAM10 inh -13.6, ADAM17 inh -4.4, rCAG binder 0.2 and proKLK7 act 0.0.
For Cc1ccccc1N1CCN(S(=O)(=O)c2nnc(NC(=O)CC(C)C)s2)CC1 the results were ADAM10 inh -11.8, MPTP block 2.2, ADAM17 inh -2.1, rCAG binder 3.4, Pemphigus Ab inh 95.0 and proKLK7 act 0.1.
Screening O=C(Nc1ccc2c(c1)[nH]c(=O)c1ccccc12)C(F)(F)F returned ADAM10 inh -313.4, MPTP block -2.6, ADAM17 inh -77.3, rCAG binder 4.1, Pemphigus Ab inh 102.2, proKLK7 act 211.4*, KLK7 act conf 163.3* and EDANS-DABCYL int 153.4*.
For CSc1ccc(/C=C/C(=O)OCC(=O)NC2CC2)cc1 the results were ADAM10 inh inactive, MPTP block -1.8, ADAM17 inh -412.6, rCAG binder 1.4, proKLK7 act 20.7*, KLK7 act conf 23.2* and EDANS-DABCYL int 25.0*.
`O=C(CCCN1C(=O)/C(=C\c2cccs2)SC1=S)Nc1ccccc1O` gave ADAM10 inh -21.1, MPTP block 3.8, ADAM17 inh -5.3, rCAG binder 6.2, Pemphigus Ab inh 94.6 and proKLK7 act -0.6.
Screening Clc1ccc(-c2cn3cccnc3n2)cc1 returned ADAM10 inh inactive, MPTP block -1.6, ADAM17 inh inactive, rCAG binder -0.9, Pemphigus Ab inh 95.6, proKLK7 act 22.2*, KLK7 act conf 52.8* and EDANS-DABCYL int 69.4*.
CC(=O)c1cccc(NC(=O)CCC(=O)c2ccc(F)cc2)c1 was read as ADAM10 inh 4.5, MPTP block -0.3, ADAM17 inh 1.6, rCAG binder 6.6, Pemphigus Ab inh 108.8 and proKLK7 act -0.6.
Cc1ccc2nc(NC(=O)c3cccs3)sc2c1 was read as ADAM10 inh -313.4, MPTP block -1.5, ADAM17 inh -58.4, rCAG binder 10.7, Pemphigus Ab inh 93.8, proKLK7 act 27.0*, KLK7 act conf 4.3 and EDANS-DABCYL int 11.6*.
`COC(=O)[C@H](Cc1ccccc1)N1C[C@@H](N2CCC[C@H]2C)CS1(=O)=O` gave ADAM10 inh -14.5, ADAM17 inh -7.0, rCAG binder 5.9 and proKLK7 act 0.0.
O=C(c1cc2c(=O)n3ccccc3nc2s1)N1CCOCC1 was read as ADAM10 inh inactive, MPTP block -0.2, ADAM17 inh -330.0, rCAG binder 3.4, Pemphigus Ab inh 101.4, proKLK7 act 17.3*, KLK7 act conf 68.4* and EDANS-DABCYL int 68.3*.
CCn1cc(CNC(=O)CSc2nc(-c3ccc(OC)c(OC)c3)cc(C(F)(F)F)n2)c(C)n1 was read as ADAM10 inh -413.6, MPTP block -6.4, ADAM17 inh -119.1, rCAG binder -5.6, Pemphigus Ab inh 102.0, proKLK7 act 20.6*, KLK7 act conf 3.7 and EDANS-DABCYL int 8.2*.
`Cc1ccc2nc(-c3ccc(SCC(=O)Nc4nnc(C)s4)nc3)[nH]c2c1` gave ADAM10 inh -168.5, MPTP block 0.9, ADAM17 inh -60.1, rCAG binder 2.9, Pemphigus Ab inh 99.5, proKLK7 act 13.6*, KLK7 act conf 6.0 and EDANS-DABCYL int 6.0*.
Screening Cc1cc(C)n(/N=C/c2cc([N+](=O)[O-])ccc2O)c(=O)c1 returned ADAM10 inh -15.6, MPTP block -2.0, ADAM17 inh 0.6, rCAG binder -0.1, Pemphigus Ab inh 101.4 and proKLK7 act -0.2.
